Results published in PubChem BioAssay (NCI).
About 83,000 compounds went through this panel and 20% of them were active in at least one assay; those are over-represented in the sample as a whole.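 Cells were grown in 96-well plates and exposed to the test compound at a single concentration for 48 hours; results are reported as percent growth, with values below 10 considered active.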 The source made the active and inactive calls.

What was measured:
Experiment in all cases: NCI-60 one-dose screen, 48 h (100 = growth as untreated, 0 = no growth, -100 = all killed)
NCI-H23 lung = details: 10 µM unless noted
NCI-H226 lung = details: 10 µM unless noted
NCI-H322M lung = details: 10 µM unless noted
HOP-62 NSCLC = details: 10 µM unless noted
NCI-H460 lung = details: 10 µM unless noted
HOP-92 NSCLC = details: 10 µM unless noted
NCI-H522 lung = details: 10 µM unless noted
A549/ATCC NSCLC = details: 10 µM unless noted
786-0 renal = details: 10 µM unless noted
COLO 205 colon = details: 10 µM unless noted
DU-145 prostate = details: 10 µM unless noted
K-562 leukemia = details: 10 µM unless noted
MALME-3M melanoma = details: 10 µM unless noted
MDA-MB-231 breast = details: 10 µM unless noted
RXF 393 renal = details: 10 µM unless noted
SF-268 CNS = details: 10 µM unless noted
SF-295 CNS = details: 10 µM unless noted
SF-539 CNS = details: 10 µM unless noted
UACC-257 melanoma = details: 10 µM
M14 melanoma = details: 10 µM unless noted

SMILES | growth (NCI-H23 lung) | growth (NCI-H226 lung) | growth (NCI-H322M lung) | growth (HOP-62 NSCLC) | growth (NCI-H460 lung) | growth (HOP-92 NSCLC) | growth (NCI-H522 lung) | growth (A549/ATCC NSCLC) | growth (786-0 renal) | growth (COLO 205 colon) | growth (DU-145 prostate) | growth (K-562 leukemia) | growth (MALME-3M melanoma) | growth (MDA-MB-231 breast) | growth (RXF 393 renal) | growth (SF-268 CNS) | growth (SF-295 CNS) | growth (SF-539 CNS) | growth (UACC-257 melanoma) | growth (M14 melanoma)
COc1cccc(-c2nc3sccn3c2-c2ccnc(NCCCNS(=O)(=O)c3ccc(F)cc3)n2)c1 | 16.2% (inactive) | 13.7% (inactive) | 64.7% (inactive) | 82.4% (inactive) | 40.3% (inactive) | 61.5% (inactive) | 14% (inactive) | 41.6% (inactive) | 44.1% (inactive) | 17.1% (inactive) | 27.7% (inactive) | 16.6% (inactive) | 32.4% (inactive) | 53.2% (inactive) | 55% (inactive) | 37% (inactive) | 24.7% (inactive) | 66.7% (inactive) | 55.2% (inactive) | 18.1% (inactive)
CC(C)C[C@H](NC(=O)Cn1ccc(NCc2ccccc2)cc1=O)B(O)O | 31.7% (inactive) | -75% (active) | 91.3% (inactive) | 44.9% (inactive) | 60.5% (inactive) | 2.85% (active) | -20.7% (active) | 40.4% (inactive) | 20.6% (inactive) | 32% (inactive) | 36.6% (inactive) | 15.6% (inactive) | -21.2% (active) | 28% (inactive) | -51.7% (active) | 3.08% (active) | 28.4% (inactive) | -29.4% (active) | -3% (active) | -17% (active)
CCn1cc(C(=O)O)c(=O)c2cc(F)c(N3CCN(S(=O)(=O)c4c(C)cc(C)cc4C)CC3)cc21 | 77.7% (inactive) | 87.4% (inactive) | 83.5% (inactive) | 71.5% (inactive) | 82.8% (inactive) | 76.9% (inactive) | 86.5% (inactive) | 78% (inactive) | 102% (inactive) | 93.2% (inactive) | 99.5% (inactive) | 79.9% (inactive) | 90.3% (inactive) | 83.7% (inactive) | 88.9% (inactive) | 83.7% (inactive) | 48.4% (inactive) | 79.9% (inactive) | 106% (inactive) | 75.6% (inactive)
CC(=O)Nc1ccc2c(c1)/C(=C\C=C/c1ccc([N+](C)(C)C)cc1)c1ccccc1-2 | 54.5% (inactive) | 57.9% (inactive) | 50.1% (inactive) | 18.4% (inactive) | 73.4% (inactive) | 52% (inactive) | 18.1% (inactive) | 43.2% (inactive) | 55.4% (inactive) | 58.1% (inactive) | 73% (inactive) | 49.5% (inactive) | 86.5% (inactive) | 63.7% (inactive) | 99.1% (inactive) | 48.6% (inactive) | 46.5% (inactive) | 42.4% (inactive) | – | 71.5% (inactive)
CCC(C)NCC(=O)O (configuration not stated) | 108% (inactive) | 92.6% (inactive) | 118% (inactive) | 98.2% (inactive) | 108% (inactive) | 109% (inactive) | 78.7% (inactive) | 105% (inactive) | 103% (inactive) | 107% (inactive) | 115% (inactive) | 96.3% (inactive) | 105% (inactive) | 111% (inactive) | 103% (inactive) | 107% (inactive) | 92.4% (inactive) | 92.7% (inactive) | 112% (inactive) | 99.3% (inactive)
Cc1cc(N/C=c2\sc3ncnn3c2=O)no1 | 91.6% (inactive) | 108% (inactive) | 81.5% (inactive) | 103% (inactive) | 105% (inactive) | 92.2% (inactive) | 90.8% (inactive) | 107% (inactive) | 100% (inactive) | 112% (inactive) | 93.7% (inactive) | 98.5% (inactive) | 87.3% (inactive) | 102% (inactive) | 113% (inactive) | 90.1% (inactive) | 99% (inactive) | 107% (inactive) | 105% (inactive) | 92.8% (inactive)
COc1cc(NCCCN=C(N)NC(N)=NC(C)C)c2ncccc2c1 | 34.7% (inactive) | 92% (inactive) | 52% (inactive) | 96.2% (inactive) | 91.9% (inactive) | 36.9% (inactive) | -13.1% (active) | 78.6% (inactive) | 98.8% (inactive) | -1.53% (active) | 106% (inactive) | 44.6% (inactive) | -24.2% (active) | 64.9% (inactive) | 94.8% (inactive) | 44.1% (inactive) | 87.5% (inactive) | 21.7% (inactive) | 45.1% (inactive) | 65.3% (inactive)
Cc1ccc(OCCn2c(C)nn(-c3ccc(Cl)cc3)c2=O)cc1 | 94.7% (inactive) | 108% (inactive) | 108% (inactive) | 103% (inactive) | 106% (inactive) | 84.1% (inactive) | 106% (inactive) | 100% (inactive) | 100% (inactive) | 115% (inactive) | 135% (inactive) | 107% (inactive) | 99.8% (inactive) | 103% (inactive) | 125% (inactive) | 117% (inactive) | 98.9% (inactive) | 110% (inactive) | 104% (inactive) | 102% (inactive)
CN(C)CCCNC(=O)C(c1ccccc1)c1ccccc1 | 93.5% (inactive) | 106% (inactive) | 102% (inactive) | 103% (inactive) | 112% (inactive) | 98% (inactive) | 89.9% (inactive) | 89.9% (inactive) | 102% (inactive) | 106% (inactive) | 115% (inactive) | 95.2% (inactive) | 104% (inactive) | 102% (inactive) | 116% (inactive) | 107% (inactive) | 102% (inactive) | 99.4% (inactive) | – | 101% (inactive)
O=C(/C=C/CN1CCOCC1)Nc1cc2c(Nc3ccc(F)c(Cl)c3F)ncnc2cc1OCCOC(F)F | 69.2% (inactive) | 70% (inactive) | 8.76% (active) | 51.2% (inactive) | 49.4% (inactive) | -8.94% (active) | 8.53% (active) | 40.5% (inactive) | 38.9% (inactive) | 71.9% (inactive) | 39.7% (inactive) | 52% (inactive) | 81.6% (inactive) | 33.8% (inactive) | 36.4% (inactive) | 48.3% (inactive) | 71.7% (inactive) | 63.5% (inactive) | – | 62.3% (inactive)
COc1cc(/C=C/C(=O)c2ccc(NC(=O)CN3CCN(c4cc5c(cc4F)c(=O)c(C(=O)O)cn5C4CC4)CC3)cc2)cc(OC)c1OC | -35.6% (active) | -9.81% (active) | -7.05% (active) | 4.38% (active) | -20% (active) | -1.75% (active) | -71.5% (active) | -19.2% (active) | -67.8% (active) | -12.8% (active) | 2.17% (active) | 1.66% (active) | 31.4% (inactive) | 27.6% (inactive) | -87.6% (active) | -1.11% (active) | -27.2% (active) | -15.7% (active) | 30.8% (inactive) | -14.1% (active)
CC/C(=C(\c1ccc(O)cc1)c1ccc(OCCN(C)CCN(C)C(=O)CCC(=O)c2c(C)[nH]c(/C=C3\N=C(c4ccc[nH]4)C=C3OC)c2C)cc1)c1ccccc1 | 80.1% (inactive) | 77% (inactive) | 70.4% (inactive) | 91.3% (inactive) | 58.2% (inactive) | 58.8% (inactive) | 81.9% (inactive) | 76.4% (inactive) | 87.5% (inactive) | 89.8% (inactive) | 46.9% (inactive) | 5.83% (active) | 55.4% (inactive) | 9.16% (active) | 66.1% (inactive) | 69.8% (inactive) | 95.9% (inactive) | 63.2% (inactive) | 104% (inactive) | 20.7% (inactive)
COC(=O)c1cc(-c2cccs2)c(C#N)c(N)c1C#N | 96.7% (inactive) | 101% (inactive) | 99.8% (inactive) | 90.3% (inactive) | 104% (inactive) | 94.2% (inactive) | 95.4% (inactive) | 101% (inactive) | 100% (inactive) | 109% (inactive) | 109% (inactive) | 104% (inactive) | 116% (inactive) | 94.3% (inactive) | 108% (inactive) | 99.5% (inactive) | 103% (inactive) | 101% (inactive) | 100% (inactive) | 110% (inactive)
CCC1=C[C@@H]2CN(C1)Cc1c([nH]c3ccccc13)[C@@](C(=O)OC)(c1cc3c(cc1OC)N(C=O)[C@H]1[C@@](O)(C(=O)OC)[C@H](OC(C)=O)[C@]4(CC)[C@@H]5C[C@@H]5CN5CC[C@]31[C@@H]54)C2 | 15.7% (inactive) | 35.4% (inactive) | 48.8% (inactive) | 34% (inactive) | 6.63% (active) | -16.4% (active) | -0.697% (active) | 11% (inactive) | 25.8% (inactive) | -78.5% (active) | -9.76% (active) | 9.35% (active) | 40.4% (inactive) | -24% (active) | 40.7% (inactive) | 16.1% (inactive) | -32.8% (active) | -18.1% (active) | 52.5% (inactive) | 3.92% (active)
